The panel holds about 79,000 compounds, 15% with a hit somewhere; the sample as a whole holds those more often. The source made the active and inactive calls. Cut-off read from the data, not from the text of the source: active = growth inhibition above about 70%; inactive = the rest.
Columns and labels:
[1] = NCI Yeast Anticancer Drug Screen. Data for the mec2-1 strain (AID 157); conditions: S. cerevisiae mec2-1 strain, active compounds read high
Method in brief: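 Each compound was tested on mec2-1 yeast, a strain altered in DNA damage repair or cell cycle control. Growth inhibition is reported relative to vehicle.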

[2] = NCI Yeast Anticancer Drug Screen. Data for the rad14 strain (AID 159);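 note: 0% = growth of vehicle-treated control cultures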; conditions: S. cerevisiae rad14 strain growth inhibition, active compounds read high
Method in brief: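 Growth inhibition vs vehicle controls; genetically altered yeast strain (DNA damage repair defect) treated with test compounds.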

[3] = NCI Yeast Anticancer Drug Screen. Data for the sgs1 mgt1 strain (AID 161);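 note: 0% = growth of cultures given vehicle only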; conditions: S. cerevisiae sgs1 mgt1 strain, active compounds read high
Method in brief: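 Mutant yeast exposed to compound; growth scored against vehicle-only wells.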

[4] = NCI Yeast Anticancer Drug Screen. Data for the CLN2oe strain (AID 163);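 note: 0% = growth of vehicle-only control cultures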; conditions: S. cerevisiae CLN2oe strain, active compounds read high
Method in brief: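 First, the altered yeast strain was treated with each compound; second, its growth was measured; finally, inhibition was derived by comparison with vehicle controls.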

[5] = NCI Yeast Anticancer Drug Screen. Data for the cln2 rad14 strain (AID 165);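 note: 0% = growth equal to vehicle treated cultures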; conditions: S. cerevisiae cln2 rad14 strain, active compounds read high
Method in brief: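 Test compounds were added to cln2 rad14 yeast cultures; inhibition of growth was then determined by comparison with vehicle treatment.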

[6] = NCI Yeast Anticancer Drug Screen. Data for the bub3 strain (AID 167); conditions: S. cerevisiae bub3 mutant strain, active compounds read high
Method in brief: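 Readout: yeast growth inhibition, expressed relative to vehicle-only wells. The test organism is a mutant strain from a panel with lesions in DNA repair or checkpoint genes.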

[7] = NCI Yeast Anticancer Drug Screen. Data for the wt2 strain (AID 169);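 note: 0% = growth of vehicle-treated yeast cultures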; conditions: S. cerevisiae wt2 strain growth inhibition, active compounds read high
Method in brief: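 The panel's yeast strains carry defined changes in DNA repair or cell cycle genes. Each strain is grown with compound, and growth loss is scored relative to vehicle.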

[8] = NCI Yeast Anticancer Drug Screen. Data for the mlh1 strain (AID 171);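 note: 0% = growth of vehicle-treated control cultures of the same strain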; conditions: S. cerevisiae mlh1 strain growth inhibition, active compounds read high
Method in brief: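 Inhibition values reflect reduced yeast growth in the presence of compound, referenced to vehicle controls, using a strain chosen for its alteration in DNA repair or cell cycle control.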

[9] = NCI Yeast Anticancer Drug Screen. Data for the sgs1 strain (AID 173);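 note: 0% = growth of vehicle-only control cultures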; conditions: S. cerevisiae sgs1 mutant, active compounds read high
Method in brief: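 Vehicle-treated cultures served as reference for growth inhibition of a yeast strain altered in DNA damage repair or cell cycle control after compound exposure.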

[10] = NCI Yeast Anticancer Drug Screen. Data for the mlh1 rad18 strain (AID 175); conditions: S. cerevisiae mlh1 rad18 strain growth inhibition, active compounds read high
Method in brief: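 Inhibition values reflect reduced growth of mutant yeast versus vehicle-treated controls following compound exposure; the mutations affect DNA damage repair.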

[11] = NCI Yeast Anticancer Drug Screen. Data for the wt1 strain (AID 149);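 note: 0% = growth of vehicle-treated wt1 cultures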; conditions: S. cerevisiae wt1 strain (SPY 50644) growth inhibition, active compounds read high
Method in brief: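 Growth inhibition read against vehicle controls after compound exposure of the wt1 yeast strain.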

[12] = NCI Yeast Anticancer Drug Screen. Data for the rad50EPP+ strain (AID 151);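 note: 0% = growth of vehicle-treated control cultures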; conditions: S. cerevisiae rad50 mutant strain, active compounds read high
Method in brief: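 Genetically defined yeast (rad50EPP+, DNA damage repair alteration) is grown with compound, and inhibition of growth is expressed relative to vehicle-treated controls.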

[13] = NCI Yeast Anticancer Drug Screen. Data for the mgt1 strain (AID 153); conditions: S. cerevisiae mgt1 mutant growth inhibition, active compounds read high
Method in brief: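 In the mgt1 strain, test compounds were added and growth inhibition was determined relative to vehicle-treated controls.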

[14] = NCI Yeast Anticancer Drug Screen. Data for the rad50 strain (AID 155);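 note: 0% = growth of vehicle-only cultures of the same strain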; conditions: S. cerevisiae rad50 strain growth inhibition, active compounds read high
Method in brief: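 Readout: growth inhibition relative to vehicle-treated cultures. Compound exposure was carried out in a genetically defined yeast strain deficient in DNA damage repair.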

[15] = NCI Yeast Anticancer Drug Screen. Data for the rad18 strain (AID 177); conditions: S. cerevisiae rad18 mutant growth inhibition, active compounds read high
Method in brief: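 Steps: expose repair-mutant yeast to compound; measure growth; express as inhibition relative to vehicle control.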

[16] = NCI Yeast Anticancer Drug Screen. Data for the rad52 strain (AID 147);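 note: 0% = growth of vehicle-treated control cultures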; conditions: S. cerevisiae rad52 mutant growth inhibition, active compounds read high
Method in brief: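 Inhibition of yeast growth, referenced to vehicle controls, was the measured output for a strain with defective DNA damage repair.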

[17] = at 5.0 µM (retest, dose inferred, filed as 0.5)
[18] = at 50.0 µM (retest, dose inferred, filed as 5.0)

Measured: growth inhibition

Cc1ccc(S(=O)(=O)N/N=C/c2c(O)ccc3ccccc23)cc1
inactive: [2]; at 1.2 µM -14% | [2]; at 3.7 µM -14% | [2]; at 11.0 µM 59% | [3]; [17] -10% | [4]; at 1.2 µM -17% | [4]; at 3.7 µM 8% | [4]; at 11.0 µM 52% | [4]; at 33.0 µM 58% | [5]; [17] 21% | [6]; at 1.2 µM 17% | [6]; at 3.7 µM 34% | [6]; [17] 37% | [6]; at 11.0 µM 55% | [7]; at 1.2 µM -5% | [7]; at 3.7 µM -9% | [7]; at 11.0 µM 43% | [8]; at 1.2 µM -30% | [8]; at 3.7 µM -42% | [8]; at 11.0 µM 49% | [8]; at 33.0 µM 56% | [9]; at 1.2 µM 26% | [9]; at 3.7 µM 42% | [10]; [17] 44% | [10]; [18] 64%
active: [1]; at 100.0 µM 79% | [2]; at 33.0 µM 73% | [2]; at 100.0 µM 83% | [3]; [18] 91% | [4]; at 100.0 µM 71% | [5]; [18] 89% | [6]; at 33.0 µM 70% | [6]; [18] 85% | [6]; at 100.0 µM 77% | [7]; at 33.0 µM 81% | [7]; at 100.0 µM 88% | [8]; at 100.0 µM 78% | [9]; at 11.0 µM 76% | [9]; at 33.0 µM 80% | [9]; at 100.0 µM 87% | [10]; at 50.0 µM 78.5%

O=C1C(C(O)(C(F)(F)F)C(F)(F)F)CCC1C(O)(C(F)(F)F)C(F)(F)F (stereo unspecified)
inactive: [11]; at 1.2 µM 3% | [11]; at 3.7 µM 6% | [11]; at 11.0 µM 8% | [11]; at 33.0 µM 19% | [11]; at 100.0 µM 33% | [12]; at 1.2 µM -3% | [12]; at 3.7 µM -2% | [12]; at 11.0 µM 3% | [12]; at 33.0 µM 18% | [12]; at 100.0 µM 10% | [13]; at 1.2 µM 1% | [13]; at 3.7 µM 2% | [13]; at 11.0 µM 8% | [13]; at 33.0 µM 9% | [13]; at 100.0 µM 34% | [14]; at 1.2 µM -4% | [14]; at 3.7 µM -14% | [14]; [17] 2% | [14]; at 11.0 µM -22% | [14]; at 33.0 µM 3% | [14]; [18] 33% | [14]; at 50.0 µM 22.3% | [14]; at 100.0 µM 30% | [1]; at 1.2 µM 7% | [1]; at 3.7 µM 8% | [1]; [17] 9% | [1]; at 11.0 µM 10% | [1]; at 33.0 µM 20% | [1]; [18] 26% | [1]; at 50.0 µM 42.6% | [1]; at 100.0 µM 32% | [2]; at 1.2 µM 4% | [2]; at 3.7 µM 6% | [2]; at 11.0 µM 14% | [2]; at 33.0 µM 28% | [2]; at 100.0 µM 49% | [3]; [17] 4% | [3]; [18] 54% | [3]; at 50.0 µM 67.3% | [4]; at 1.2 µM 5% | [4]; at 3.7 µM 2% | [4]; at 11.0 µM 8% | [4]; at 33.0 µM 27% | [4]; at 100.0 µM 42% | [5]; [18] 46% | [5]; at 50.0 µM 14.2% | [6]; at 1.2 µM -1% | [6]; at 3.7 µM 0% | [6]; [17] -12% | [6]; at 11.0 µM 0% | [6]; at 33.0 µM 11% | [6]; [18] 32% | [6]; at 50.0 µM 28.4% | [6]; at 100.0 µM 24% | [7]; at 1.2 µM 1% | [7]; at 3.7 µM 4% | [7]; at 11.0 µM 8% | [7]; at 33.0 µM 23% | [7]; at 100.0 µM 39% | [8]; at 1.2 µM 5% | [8]; at 3.7 µM 7% | [8]; at 11.0 µM 11% | [8]; at 33.0 µM 22% | [8]; at 100.0 µM 33% | [9]; at 1.2 µM 3% | [9]; at 3.7 µM 8% | [9]; at 11.0 µM 9% | [9]; at 33.0 µM 28% | [9]; at 100.0 µM 43% | [10]; [17] 2% | [10]; [18] 49% | [10]; at 50.0 µM 69.5% | [15]; at 1.2 µM 4% | [15]; at 3.7 µM 6% | [15]; at 11.0 µM 3% | [15]; at 33.0 µM -2% | [15]; at 100.0 µM 11%
active: [5]; [17] 83%

Cc1ccc2nc(N/N=C/c3ccc(C)s3)cc(C)c2c1
inactive: [16]; at 1.2 µM -26% | [16]; at 3.7 µM -40% | [16]; at 11.0 µM -47% | [14]; at 1.2 µM -2% | [14]; at 3.7 µM -22% | [14]; [17] 22% | [14]; at 11.0 µM -1% | [1]; at 1.2 µM -23% | [1]; at 3.7 µM -17% | [1]; [17] 12% | [1]; at 11.0 µM -19% | [2]; at 1.2 µM -32% | [2]; at 3.7 µM -18% | [2]; at 11.0 µM 0% | [3]; [17] 10% | [3]; [18] 9% | [4]; at 1.2 µM 5% | [4]; at 3.7 µM -5% | [4]; at 11.0 µM 7% | [5]; [17] 17% | [5]; [18] -18% | [6]; at 1.2 µM -6% | [6]; at 3.7 µM 5% | [6]; [17] 7% | [6]; at 11.0 µM 15% | [6]; [18] -10% | [7]; at 1.2 µM 9% | [7]; at 3.7 µM 6% | [7]; at 11.0 µM 30% | [8]; at 1.2 µM -18% | [8]; at 3.7 µM -28% | [8]; at 11.0 µM -10% | [9]; at 1.2 µM -12% | [9]; at 3.7 µM -19% | [9]; at 11.0 µM -1% | [10]; [17] 31%
active: [16]; at 33.0 µM 98% | [16]; at 100.0 µM 98% | [14]; at 33.0 µM 99% | [14]; [18] 98% | [14]; at 50.0 µM 89.7% | [14]; at 100.0 µM 93% | [1]; at 33.0 µM 99% | [1]; [18] 99% | [1]; at 50.0 µM 92.7% | [1]; at 100.0 µM 96% | [2]; at 33.0 µM 99% | [2]; at 100.0 µM 98% | [3]; at 50.0 µM 91.8% | [4]; at 33.0 µM 99% | [4]; at 100.0 µM 93% | [5]; at 50.0 µM 90.8% | [6]; at 33.0 µM 99% | [6]; at 50.0 µM 91.7% | [6]; at 100.0 µM 95% | [7]; at 33.0 µM 99% | [7]; at 100.0 µM 96% | [8]; at 33.0 µM 99% | [8]; at 100.0 µM 99% | [9]; at 33.0 µM 99% | [9]; at 100.0 µM 93% | [10]; [18] 98% | [10]; at 50.0 µM 91.2%
